H9c2 protect = modulators protecting cardiomyocytes from myocardial damage; hit rate 0.63% among 360,000; protection from H2O2 cell death, % at 20 µM; AID 588492; H9c2 cardiomyocytes, H2O2 injury protection, ATPLite, 2 h;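 active = compounds giving at least 50% protection of heart cells from peroxide-induced death in the single-dose screen, raw or plate-pattern-corrected value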;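 note: 0% = DMSO wells with peroxide and 100% = DMSO wells without peroxide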
NTR1 agonist = NTR1 (human) agonism | hit rate 0.17% among 330,000 | P30989 | activation, % at 20 µM | NTR1-U2OS beta-arrestin-GFP spot imaging, agonist mode | AID 493036;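 active = activation at or above 40% of the spot to cytoplasm intensity ratio, with at least 20 cells analyzed; inconclusive = wells under 20 cells, flagged as cytotoxic or low count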;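 note: 0% = DMSO without peptide and 100% = 100 nM NTR1 peptide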
Target sequence (P30989 whole entry, looked up): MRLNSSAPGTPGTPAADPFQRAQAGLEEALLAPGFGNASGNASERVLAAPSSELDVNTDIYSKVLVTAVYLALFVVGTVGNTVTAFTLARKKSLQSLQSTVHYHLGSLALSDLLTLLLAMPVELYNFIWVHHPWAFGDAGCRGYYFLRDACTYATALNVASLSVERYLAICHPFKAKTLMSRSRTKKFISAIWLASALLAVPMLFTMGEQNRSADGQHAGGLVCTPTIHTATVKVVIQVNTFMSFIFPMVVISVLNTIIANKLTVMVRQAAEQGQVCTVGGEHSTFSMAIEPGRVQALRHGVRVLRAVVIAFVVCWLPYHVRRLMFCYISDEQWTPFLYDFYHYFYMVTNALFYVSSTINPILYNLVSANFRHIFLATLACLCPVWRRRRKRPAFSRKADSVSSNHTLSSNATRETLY
ALR inh = blocks human ALR sulfhydryl oxidase activity; P55789; purified ALR, DTT oxidation, H2O2 HRP-luminol luminescence; inhibition, % (no concentration beside the values); hit rate 3.8% among 290,000;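 active = mean replicate inhibition above about 79%, with every replicate also reaching it, limit read from the data; inconclusive = only one of the two criteria met; inactive = mean below limit and not every replicate reaching it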
SUMO HTRF inh = blocks human SUMOylation mediated by UBC9; hit rate 0.36% among 290,000; inhibition, % at 35 µM; AID 2006; HTRF SUMOylation assay, SAE1/SAE2 + UBC9, in vitro; P63279; in the data active = inhibition above about 50%, passing the limit was not always enough; inconclusive = no clear call, values can overlap the other calls
Target sequence (P63279 whole entry, looked up): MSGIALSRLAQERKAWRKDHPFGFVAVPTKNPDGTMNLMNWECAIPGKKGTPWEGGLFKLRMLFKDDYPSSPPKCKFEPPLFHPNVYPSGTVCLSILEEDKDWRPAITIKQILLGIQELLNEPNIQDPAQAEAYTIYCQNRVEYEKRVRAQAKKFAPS
Starred values were filed as active, the others as inactive; ? = inconclusive; · = no result given. Shown are actives, neighbours in structure and some others; about 3.9% of the full set was active somewhere.

SMILES	H9c2 protect	NTR1 agonist	ALR inh	SUMO HTRF inh
COC(=O)c1sc(N2C(=O)C(=O)/C(=C(/O)c3ccc(C)cc3)C2c2ccco2)nc1C (configuration not stated)	·	0	92*	6
O=C(O)CN1C(=O)/C(=C\c2cc(Br)ccc2OCc2ccc(Cl)cc2)SC1=S	5	·	98*	36
COc1cc(/C(C)=N/N2CCN(c3ccccc3OC)CC2)ccc1O	2	2	99*	-7
CCCCCOC(=O)Cn1c(=O)oc2ccc(C)cc21	8	0	1	8
CC(=O)NCc1ccc(S(=O)(=O)N/N=C/c2ccc(Br)cc2)cc1	-2	-1	7	8
O=C(O)/C=C\C(=O)Nc1ccccc1C(=O)N1CCN(c2ccc(Cl)cc2)CC1	-3	4	22	2
O=C(OCc1nnc(-c2ccc(Cl)cc2)o1)c1ccc(O)cc1	0	2	-4	6
Cc1ccccc1OCC(=O)NCCc1nc2ccccc2[nH]1	1	1	99*	2
O=C(c1ccc(S(=O)(=O)N2CCOCC2)cc1)N1CCN=C1SCc1cccnc1	-2	-1	99*	17
CCOC(=O)c1c(C)c(C(=O)N2CCN(C(=O)c3ccco3)CC2)c(C)n1C	1	1	-1	14
Cc1sc2nc(SCC(=O)NCc3ccco3)[nH]c(=O)c2c1C	60*	2	7	-1
CC(=O)Nc1ccc(NC(=O)CSc2nnc(C)c(=O)[nH]2)cc1	0	0	98*	11
Cc1ccc2nc(SCC(=O)Nc3cc(C)on3)nc(=O)n2c1	4	2	-6	·
O=C(c1cccc(S(=O)(=O)N2CCOCC2)c1)N1CCN(S(=O)(=O)c2cccs2)CC1	17	3	3	15
COC(=O)c1ccc(-c2n[nH]c(=O)c3ccccc23)cc1	1	1	-12	-1
CCCc1cc(=O)oc2c(CN3CCOCC3)c(O)ccc12	27	0	12	19
CCOc1ccccc1C(=O)NC(C(=O)Nc1cccnc1)C(C)C (configuration not stated)	2	-1	-5	3
COc1ccc(N2CCN(C(=O)NC3CCCCC3)CC2)cc1	2	-1	81*	15
N#Cc1c(-c2cccc(Cl)c2)[nH]c(=S)[nH]c1=O	-7	0	80*	14
CCCCOc1ccc(-c2c(C#N)c(N)[nH]c(=S)c2C#N)cc1	8	3	88*	11
O=C(Nc1ccc(N2CCN(Cc3ccccc3F)CC2)cc1)c1ccccc1[N+](=O)[O-]	-2	2	-16	-4
COc1cc(/C=C(/C#N)c2nc3ccccc3[nH]2)ccc1OCC(=O)Nc1ccccc1C(C)C	68*	33	-4	?
CCN(CC)c1ccc(/C=N/NC(=O)Nc2ccccc2)cc1	-20	19	34	-13
Oc1c(Br)cc(Br)cc1C=Nc1ccc2c(c1)OCO2	41	2	-8	35
CN(Cc1c(C(=O)N/N=C/c2ccc(O)cc2)nnn1-c1nonc1N)c1ccccc1	-7	1	100*	·
SMILES	H9c2 protect	NTR1 agonist	ALR inh	SUMO HTRF inh
Cc1ccc(C)c(NCc2n[nH]c(=S)n2-c2ccccc2)c1	2	2	86*	16
CN(/C=C/C(=O)C(F)(F)F)Cc1ccccc1	6	-1	2	6
CC(C)(C)n1nnnc1C(c1ccncc1)N1CCN(c2ccc(O)cc2)CC1 (configuration not stated)	0	2	98*	12
CCc1nnc(NC(=O)CSc2ccc(-c3cccs3)nn2)s1	-3	-2	-1	7
O=C(O)/C=C/c1cn(-c2ccccc2)nc1-c1cc2ccccc2o1	10	3	3	51*
O=C(NCCN1CCCC1)c1ccc(Br)cc1	-4	0	-17	6
CCOC(=O)CNC(=O)CSc1nc2nc(C)c(Br)cc2[nH]1	50*	0	-6	9
COc1cccc(/C=C(\C#N)c2nc3ccc(C)cc3[nH]2)c1OCC(=O)O	2	-1	49	7
COc1cccc2cc(C(=O)C3=C(O)C(=O)N(c4cc(C)on4)C3c3cccs3)oc12 (configuration not stated)	20	0	98*	9
CCn1c(CSc2nccn2C)nc2cc(C(=O)O)ccc21	-6	-2	98*	17
O=C(CN1C(=O)c2cccc3cccc1c23)N1CCN(c2cccc(Cl)c2)CC1	-3	3	-4	28
Oc1ccc(N=Nc2ccccc2)cc1	-8	1	99*	12
Cc1cc2c(s1)c1cnn(Cc3ccccc3F)c(=O)c1n2C	-9	3	-7	-16
Oc1ccc2ccccc2c1/C=N/c1nc2c(s1)CCCC2	-5	2	-13	15
Cc1ccccc1N(CC(=O)N/N=C/c1ccccc1Cl)C(=O)c1ccccc1	-1	2	-5	2
COc1ccc(CCNC(=O)C(=O)N/N=C/c2cccs2)cc1OC	-3	0	1	6
CSc1nc2nc3c(cn2n1)C(=O)CC(c1ccccc1)C3 (configuration not stated)	10	2	-3	34
CCOCC(=O)Nc1nnc(Cc2ccc(OC)cc2)s1	-4	1	2	10
O=C(CCSCc1cccc(Cl)c1)NCCc1ccccc1	-3	0	-26	-3
CC(NC(=O)CCn1c(=S)[nH]c2ccsc2c1=O)c1ccccc1 (configuration not stated)	5	0	95*	6
Cc1oc2c(c1C(=O)c1ccc(Cl)cc1)C(=O)C(=O)c1ccccc1-2	-28	·	·	71*
COc1ccc(C(C(=O)NC2CCCCC2)N(C(=O)CCl)c2ccc(C)cc2)cc1 (configuration not stated)	-8	35	-10	1
CCOC(=O)N1CCN(C(=O)Nc2ccc3oc(C)nc3c2)CC1	2	-1	-17	-15
CCN1CCN(Cc2c(O)ccc3c2O/C(=C\c2ccccc2)C3=O)CC1	12	1	52	27
O=C(COC(=O)C12CC3CC(CC(O)(C3)C1)C2)Nc1ccc(Cl)cc1F	-5	5	·	·
SMILES	H9c2 protect	NTR1 agonist	ALR inh	SUMO HTRF inh
COc1cc(/C=C(\C#N)C(=O)NCc2cccs2)ccc1O	6	0	99*	-17
Cc1ccc(-c2nc(C#N)c(N3CCC(C)CC3)o2)cc1	-9	8	·	-16
CCOC(=O)/C=C/C(=O)OCC(=O)Nc1ccc(Cl)cc1Cl	6	2	96*	4
CCCn1nc(NS(=O)(=O)c2cccc3nonc23)c2cc3cc(C)ccc3nc21	-4	1	37	0
COc1ccc(NC(=O)CSc2nn3c(=O)c(C)nnc3s2)cc1	3	-1	65	7
O=C(Nc1cnn(Cc2ccc(Cl)c(Cl)c2)c1)c1nc2ncccn2n1	11	0	-23	-8
O=C(NCC(=O)N(Cc1cccs1)C(C(=O)NC1CCCCC1)c1ccncc1)c1ccco1 (configuration not stated)	3	-1	-15	7
COc1ccc(C(=O)NNC(=O)c2cccs2)cc1S(=O)(=O)N1CCOCC1	7	1	3	·
CCCCNC(=O)CS(=O)Cc1nc(-c2cccc(C)c2)oc1C (configuration not stated)	-6	-2	99*	3
